An excerpt weighted towards active compounds, which were near 2.6% of everything screened.
PMP22 txn prim – modulators of PMP22 gene transcription in S16 Schwann cells. S16 Pmp22-F2sN Schwann cells, FLuc/NLuc coincidence luminescence, 24 h. Potency, µM (doses to about 57.5 µM), for the others: top-dose activity change, negative = inhibition, hits mostly inhibitors. 43,000 tested, 2% active. AID 1508649; active means clear falling dose curves in both reporters; inconclusive means both reporters move, but less clearly or upward; inactive means either reporter flat; the % is the NLuc reporter signal; further: potency means the concentration at half of the fitted maximal effect; on the % scale 0 is the no-effect control and ±100 the full control effect
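S16(c9) Schwann cells with FLuc/NLuc coincidence reporter in the Pmp22 3' UTR; compounds pin-transferred, 24 h at 37C. Dual-luciferase read: FLuc first, then NLuc after Stop&Glo, each 10 min at room temperature.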
S16 F2sN tox – S16 Schwann cell cytotoxicity; S16 Pmp22-F2sN Schwann cells viability, CellTiter-Glo, 24 h; Potency, µM (top dose mostly 57.5 µM), inactives show at the top dose activity change, negative = cytotoxicity, most hits filed as cytotoxic; 43,000 tested, 0.48% active; AID 1508642; further: potency means the concentration at half of the fitted maximal effect; on the % scale 0 is the no-effect control and ±100 the full control effect; nearly all actives have a fitted effect of over 65% in size
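Viability was measured by CellTiter-Glo luminescence (15 min, room temperature). This followed 24 h at 37 °C of compound exposure (23 nL pin transfer) in S16 Pmp22-F2sN Schwann cells, 500-1,000 per well.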
mTORC1 inh – mTORC1 pathway inhibition measured by phospho-rpS6. Tsc2-/- p53-/- MEF, phospho-rpS6 immunofluorescence/PI, 24 h. Potency, µM (highest dose often 38.3 µM), without a hit: at the top dose activity change, negative = inhibition, usual class: inhibitors. 44,000 tested, 0.78% active;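 further: potency means the concentration at half of the fitted maximal effect; plate controls were DMSO for no effect and rapamycin for full effect; nearly all actives have a fitted effect of over 50% in size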
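Tsc2-/-, p53-/- MEFs (empty-vector stable line) in DMEM + 10% FBS were treated with compounds 24 h at 37 degree Celsius, fixed, and immunostained for phospho-rpS6 (Alexa-488) with propidium iodide counterstain. Laser-scanning cytometry gave % positive cells, normalized against 7.5 nM rapamycin and DMSO.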
OvCa metastasis – inhibitors of ovarian cancer cell adhesion and invasion in omental model; 46,000 tested, 0.1% active; Potency, µM (top dose mostly 45.8 µM), inactives show at the highest dose activity change, negative = inhibition, hits mostly inhibitors; AID 1963576; SKOV3ip1-GFP adhesion/invasion on 3D omental model, fluorescence;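 further: potency means the concentration at half of the fitted maximal effect; plate controls were DMSO wells for no effect and tomatine positive control wells for full effect; nearly all actives have a fitted effect of over 65% in size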
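Adhesion/invasion was scored as fixed GFP-labeled SKOV3ip1 cell counts (488/509 nm), normalized to DMSO and tomatine controls. Cancer cells in serum-free medium, with four compound doses (0.36-46 umol/L), sat 2 hr at RT then 16 hr at 37 C on a 48 hr fibroblast/mesothelial/ECM culture.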
GALC G270D up – galactocerebrosidase G270D activity enhancement, cell-based | P54803 | 145M-Twi-hGALC-G270D cells (Twitcher mouse brain line with human GALC G270D), HMU-beta-Gal fluorescence, 48 h | Potency, µM (top dose mostly 57.5 µM), usual class: activators | 45,000 tested, 0.1% active; further: potency means the concentration at half of the fitted maximal effect; 0% is about no effect; nearly all actives have a fitted effect of over 65% in size
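Fluorescence readout: HMU-β-gal cleavage by mutant GALC (0.1 mM final, citrate/phosphate pH 5.2 with 1 mg/mL taurocholate), stopped with carbonate/bicarbonate plus Triton X-100. Cells: murine Twitcher 145M-Twi expressing human G270D GALC; qHTS for activators.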
NLuc sat counter – NanoLuc enzyme inhibition artifact for PMP22 screen | Potency, µM (titrated, usually from 57.5 µM), for the others: top-dose activity change, negative = inhibition, hits mostly inhibitors | Secreted NLuc enzyme (filtered S16 cell medium), Nano-Glo luminescence | 690 tested, 4% active | AID 1508638 | shares compounds with PMP22 txn prim; further: potency means the concentration at half of the fitted maximal effect; on the % scale 0 is the no-effect control and ±100 the full control effect
NLuc Km counter – NanoLuc inhibition at Km substrate, PMP22 artifact check; shares compounds with PMP22 txn prim; secreted NLuc enzyme, coelenterazine luminescence, Km conditions; Potency, µM (doses to about 57.5 µM), for inactives: top-dose activity change, negative = inhibition, actives largely listed as inhibitors; 690 tested, 5% active; AID 1508639; further: potency means the concentration at half of the fitted maximal effect; on the % scale 0 is the no-effect control and ±100 the full control effect
FLuc ctr PMP22 – counter-screen for PMP22 expression modulators: firefly luciferase inhibition. shares compounds with PMP22 txn prim. purified P. pyralis FLuc, luminescence, 10 min. Potency, µM (series often up to 57.5 µM), inactives show at the highest dose activity, negative = inhibition, most hits filed as inhibitors. 690 tested, under 10 active. AID 1508640; further: % of control where 0% means no effect
Target sequence (P08659 whole entry, looked up): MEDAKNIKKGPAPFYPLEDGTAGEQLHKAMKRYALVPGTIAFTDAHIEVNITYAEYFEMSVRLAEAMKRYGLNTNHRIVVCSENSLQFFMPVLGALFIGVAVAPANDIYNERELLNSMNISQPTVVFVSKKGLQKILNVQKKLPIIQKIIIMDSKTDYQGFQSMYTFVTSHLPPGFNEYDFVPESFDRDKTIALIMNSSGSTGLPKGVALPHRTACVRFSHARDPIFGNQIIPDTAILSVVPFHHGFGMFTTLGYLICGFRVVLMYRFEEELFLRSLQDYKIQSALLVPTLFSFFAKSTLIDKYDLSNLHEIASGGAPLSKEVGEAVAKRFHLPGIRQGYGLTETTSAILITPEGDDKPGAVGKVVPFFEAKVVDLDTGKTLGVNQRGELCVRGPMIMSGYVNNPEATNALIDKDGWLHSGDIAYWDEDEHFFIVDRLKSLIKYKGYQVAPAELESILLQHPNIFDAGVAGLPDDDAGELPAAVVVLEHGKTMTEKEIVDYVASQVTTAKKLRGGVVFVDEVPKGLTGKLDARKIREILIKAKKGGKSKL
S16 viab conf – S16 Schwann cell cytotoxicity, confirmatory; shares compounds with PMP22 txn prim; S16 Schwann cells viability, CellTiter-Glo ATP luminescence, 24 h; Potency, µM (top dose mostly 57.5 µM), without a hit: at the highest dose activity change, negative = viability loss, hits mostly cytotoxic; 690 tested, 7% active; further: potency means the concentration at half of the fitted maximal effect; on the % scale 0 is the no-effect control and ±100 the full control effect
PMP22 txn conf – PMP22 transcription modulation, confirmatory | shares compounds with PMP22 txn prim | S16 Schwann cells Pmp22-F2sN, dual luciferase, 24 h | Potency, µM (doses to about 57.5 µM), without a hit: at the top dose activity change, negative = inhibition, usual class: inhibitors | 690 tested, 22% active; active means clear falling dose curves in both reporters; inconclusive means both reporters move, but less clearly or upward; inactive means either reporter flat; the % is the FLuc reporter signal; further: potency means the concentration at half of the fitted maximal effect
PMP22 prot conf – confirmation of modulators of rat PMP22 protein expression | Potency, µM (highest dose often 27.9 µM), for inactives: top-dose activity change, negative = inhibition, hits mostly inhibitors | S16 Schwann cells Pmp22-HiBiT, luminescence, 48 h | shares compounds with PMP22 txn prim | 95 tested, under 10 active
Target sequence (P25094 whole entry, looked up): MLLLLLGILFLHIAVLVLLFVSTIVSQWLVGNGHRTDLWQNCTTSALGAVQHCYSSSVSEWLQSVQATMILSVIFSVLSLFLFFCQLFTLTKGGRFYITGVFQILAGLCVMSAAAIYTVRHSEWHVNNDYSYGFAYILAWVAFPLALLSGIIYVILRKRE
Starred values were filed as active, the others as inactive; i = inactive; ? = inconclusive; / = not tested or not shown. Unless noted, the call rests on the fitted dose curve; in most records, active means well fitted curve in the direction sought with a large enough effect; inconclusive means small, poorly fitted or top-dose-only effect, or another doubt; inactive means no such curve, though single readings can be large; an effect the other way counts as inactive or inconclusive.

SMILES	PMP22 txn prim	S16 F2sN tox	mTORC1 inh	OvCa metastasis	GALC G270D up	NLuc sat counter	NLuc Km counter	FLuc ctr PMP22	S16 viab conf	PMP22 txn conf	others
Cc1cc(C)cc(NC(=O)c2nnn(Cc3cccc(Br)c3)c2N)c1	?	-26%	-18%	2%	i	/	/	/	/	/
CC(=O)N1CCN(c2ccc(O)cc2)CC1	/	/	/	/	i	/	/	/	/	/
Cc1nc2cccnc2n1C1CCN(S(=O)(=O)c2ccc(C(C)C)cc2)CC1	17µM*	?	-23%	-2%	i	-14%	3%	4%	-11%	-33%
COc1ccc(CC2=NN3C([C@@H](CCc4ccccc4)[C@@H](C)O)=NC(C)C3C(=O)N2)cc1OC (some centres undefined)	/	/	/	-9%	/	/	/	/	/	/
COc1ccc(NC(=O)CSc2c3c(nc4ccc(Cl)cc24)CCCC3)cc1Cl	19µM*	?	1%	-12%	i	?	?	6%	?	?
COc1ccc(-n2c(/C=C/c3cc(OC)c(OC)cc3OC)nc3cc4ccccc4cc3c2=O)cc1Cl	39%	6%	?	-23%	i	/	/	/	/	/
CC(=O)N1c2ccc(S(=O)(=O)NCC3CCC(C(=O)Nc4cc(C)ccc4C)CC3)cc2CC1C (centres undefined)	?	?	-20%	-22%	i	-15%	2%	4%	-24%	-47%
CCC(=O)N1CCc2cc(S(=O)(=O)CCC(=O)N3CCN(c4ccc(Cl)cc4)CC3)ccc21	17µM*	-1%	-2%	2%	i	?	-4%	-3%	12%	?
Cc1cc(OCC(=O)Nc2c(C(=O)c3ccccc3)oc3ccccc23)cc(C)c1Cl	-10%	8%	8%	6%	i	/	/	/	/	/
CCOc1ccc(Nc2nc(-c3c(C)nc4ccccn34)cs2)cc1	/	/	/	12%	/	/	/	/	/	/
CCOc1ccc(S(=O)(=O)NCC(c2ccco2)S(=O)(=O)c2ccc(C)cc2)cc1 (centres undefined)	?	-2%	1%	-1%	i	/	/	/	/	/
Cc1ccc(NC(=O)CSc2ncc3c(n2)-c2ccccc2N(C)S3(=O)=O)c(Cl)c1	6.4µM*	15%	2%	-8%	i	?	4%	-3%	-15%	?
OCc1ccccc1O[C@@H]1O[C@H](CO)[C@H](O)[C@H](O)[C@H]1O	/	/	/	-9%	/	/	/	/	/	/
CCCCN1C(=O)C(O)(c2c(C)[nH]c3ccccc23)c2cc(Br)ccc21 (centres undefined)	?	-2%	?	?	i	/	/	/	/	/
COc1cc(-c2noc(-c3ccc(NCc4ccco4)c([N+](=O)[O-])c3)n2)cc(OC)c1OC	3.2µM*	4%	0%	11%	i	?	?	-1%	-12%	?
CCC(=O)O[C@]1(C(=O)CO)CC[C@H]2[C@@H]3CCC4=CC(=O)CC[C@]4(C)[C@@H]3CC[C@@]21C	/	/	/	-16%	/	/	/	/	/	/
Cc1ccc(NS(=O)(=O)c2ccc3[nH]c4c(c3c2)CCCCCC4)cc1Cl	?	-9%	-18%	?	i	/	/	/	/	/
CCS(=O)(=O)c1ncc(Cl)c(C(=O)Nc2c(C(=O)c3ccc(C)cc3)oc3ccccc23)n1	2.1µM*	?	-5%	-9%	i	-7%	?	2%	?	9.3µM*	PMP22 prot conf=-24%
COc1cc(NC(=O)CSc2c3c(nc4ccccc24)CCC3)cc(OC)c1OC	?	30%	?	-10%	i	/	/	/	/	/
CCC(C)NC(=O)CSc1c2c(nc3cc(Cl)ccc13)CCCC2 (centres undefined)	12µM*	4%	-3%	3%	i	?	?	5%	7%	?
COc1ccc(NC(=O)Cn2c(=O)cc(C)c3c(C)nn(C)c32)cc1	16µM*	1%	-14%	i	i	-4%	-3%	3%	-3%	-14%
O=c1cc(-c2cccc3c2Sc2ccccc2S3)oc(N2CCOCC2)c1	/	/	/	-13%	/	/	/	/	/	/
CCOCCc1nn2c(=O)cc(COC(=O)c3ccccc3NC(=O)c3ccccc3F)nc2s1	?	5%	0%	2%	i	-5%	-1%	1%	-2%	-21%
CCOc1ccccc1Nc1sc(C(=O)c2ccc(Cl)cc2)c(N)c1C#N	15µM*	1%	-3%	13%	i	0%	4%	-2%	1%	-2%
CCOC(=O)c1ccccc1NC(=O)Cn1c(=O)n(Cc2ccccc2)c(=O)c2c(C)c(C)sc21	18µM*	-7%	?	-1%	i	-10%	-4%	10%	6%	18%
COc1ccc(Nc2ncc(C(=O)N3CCN(c4cccc(Cl)c4)CC3)c3ccccc23)cc1	14µM*	-16%	-18%	6%	i	?	1%	6%	-11%	?

High-throughput results from PubChem.
